Data taken from the supplement of paper PMC8726507.
Values without a mark were called inactive.

tested on: Plasmodium falciparum NF54-HGL (transmission to Anopheles stephensi); assay: percentage of barcode signal found in uninfected mosquitoes (transmission-blocking activity); higher = stronger blocking of transmission to mosquito, active = 80 or more; conditions: 10 µM; gametocyte preincubation time 24 h; readout time post-feed 8 days
Description: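 The mixture was fed to Anopheles stephensi in 96-well plates as blood meals tagged with DNA-barcoded Asaia bacteria. Eight days later, mosquitoes were classed infected or uninfected by luminescence (mean + 5 SD of unfed controls). Barcodes were quantified by Luminex MagPlex-TAG in the pooled uninfected and infected Asaia cultures, background-corrected, and the score is % of barcode signal in uninfected mosquitoes = 100*Iu/(Iu+Ii).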

SMILES	percentage of barcode signal found in uninfected mosquitoes
CCOc1ccc2cc(-c3nn(CC4CCN(C)CC4)c4ncnc(N)c34)ccc2c1	-7.02%
Nc1nccc2ccc(-c3ccc4nccn4c3)cc12	92.9% (active)
O=C(c1ccc(NCCO)cc1)C1C[C@H]1c1ccc(Cl)cc1 (some centres not stated)	39.6%
Cc1cc(C)cc(COc2ccc3c(C)c(CCC(=O)O)c(=O)oc3c2C)c1	1.73%
COc1ccccc1OCCCCn1c(C2CC2)nc2ccccc21	48.5%
Cc1cc(C(=O)Nc2ccc(-c3ccccc3)cc2)no1	64%
CCCS(=O)(=O)N1CCC(CO)(Cc2ccccc2C(F)(F)F)CC1	39.3%
CC(=O)Oc1ccccc1C(=O)Nc1ncc([N+](=O)[O-])s1	8.87%
CCOC(=O)c1cc(-c2csc(Nc3c(C)cc(C)cc3C)n2)on1	11.5%
Cc1nc2ccccn2c1C(=O)NCc1ccc(Cl)cc1	48.8%
CCOc1ccc(-c2nc(NC(=O)CS(=O)(=O)c3ccccc3)sc2C)cc1	-3.11%
O=C(Cn1ccnc1[N+](=O)[O-])NCc1ccccc1	70%
Cc1cc(Nc2ccncc2)n2nc(C)c(-c3ccccc3Cl)c2n1	53.9%
Cc1ccc2[nH]c3c(NCCN(C)C)ncnc3c2c1	40.6%
COC(=O)Nc1nc2cc(C(=O)c3ccccc3)ccc2[nH]1	42.3%
O=C(Nc1ccnc(-c2cccnc2)n1)c1cc(C(F)(F)F)cc(C(F)(F)F)c1	46.9%
Cc1cccnc1NC(=O)c1cccc(OCc2c(C)noc2C)c1	-2.5%
COC(=O)c1ccc(F)cc1NS(=O)(=O)c1cccc(-c2cnn(Cc3ccccc3)c2)c1	31.1%
CCc1cc(=O)n(C)c(SC(C)C(=O)Nc2ccc(F)cc2)n1 (configuration not stated)	48.5%
Cc1cccc(Cn2ccc(NC(=O)c3ccc4c(c3)OCO4)n2)c1	42.9%
O=C(c1[nH]nc2c1CCCC2)N1CCN(Cc2ccc3c(c2)OCO3)CC1	9.05%

same assay, conditions: 20 µM; gametocyte preincubation time 24 h; readout time post-feed 8 days

SMILES	percentage of barcode signal found in uninfected mosquitoes
Cc1ccccc1CN1CCC(O)(c2ccc(Cl)c(C(F)(F)F)c2)CC1	-0.504%
COc1ccc(C2=NCCN2)cc1-c1cn(-c2cccc(C3=NCCN3)c2)nn1	16.8%
COc1ccc(CN2CCOc3ccc(C(C)(O)CN(C)C)cc3C2)cc1C (configuration not stated)	36.4%
COc1cccc(CC(=O)N2CCC(n3c(C)nc4ccc(F)cc43)CC2)c1	31.2%
c1ccc(Oc2ccc(-c3cncc(-c4ccc5[nH]ccc5c4)n3)cc2)cc1	29%
Clc1ccc(Cl)c(CO[C@H]2CCCC[C@@H]2n2ccnc2)c1	19.9%
FC(F)(F)c1ccc(N(c2cccnc2)C2CCN(c3ccc(C(F)(F)F)cn3)CC2)cc1	27.4%
Cc1[nH]c2cc(F)cc(F)c2c(=O)c1-c1ccc(Oc2ccc(OC(F)(F)F)cc2)cc1	78.3%
C[C@H]1COc2c(N3CCN(C)CC3)c(F)cc3c(=O)c(C(=O)O)cn1c23	-1.12%
Cc1cc(NCC(C)C)c2n[nH]c(-c3ccccc3)c2n1	43%
COc1ccc(-c2cnc3cnc(-c4cccc(OC(C)C)c4)cn23)cc1	-0.618%
Nc1ncc(Br)cc1-c1nc2cc(Cl)cnc2[nH]1	21.4%
c1ccc(C[C@@H]2CN(c3nccc(Oc4ccc(-n5ccnc5)cc4)n3)CCN2)cc1	35.3%
CCNC(=O)C(C)Nc1nc(-c2cccnc2)nc2sc(C)c(C)c12 (configuration not stated)	11.5%
COc1cccc(-c2nc3c(N4CCCC4)cccc3n2CC2CCCN2)n1 (configuration not stated)	68%
Nc1nc2ccc(-c3cncc(Oc4ccc(F)cc4)c3)cc2[nH]1	99.4% (active)
